PubChem BioAssay
Active and inactive are the calls of the source.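 How the source made its calls: active means hit in primary screen, with calcium signal over 5 SD above buffer well mean in both duplicates; inactive means the rest.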

experiment: calcium flux activation in mu-opioid HEK293 cells, confirmation, counter-screen for TRPC4 activator project, cell-based, HEK293 mu-opioid receptor line (AID 449723); conditions: Fluo-4 calcium fluorescence, at 10 µM;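 further: counter screen cells carry the mu-opioid receptor alone and lack TRPC4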

| SMILES | outcome |
| --- | --- |
| CN(C)CCCN(Cc1cc2cc3c(cc2[nH]c1=O)OCO3)C(=S)NCc1ccco1 | inactive |
| Cc1cc(OCC(=O)Nc2ccc(N3CCN(C)CC3)cc2)ccc1Cl | inactive |
| O=C(Nc1ccccc1Oc1cccnc1)C1CCCN(Cc2ccc(F)cc2)C1 (stereo not drawn) | inactive |
| Cc1ncsc1CCOC(=O)c1cccc([N+](=O)[O-])c1 | inactive |
| N#C/C(=N\Nc1cccc([N+](=O)[O-])c1)C(=O)c1ccc(Br)cc1 | inactive |
| CC(NC(=O)c1ccco1)C(c1cccs1)N1CCN(c2ccccc2)CC1 (stereo not drawn) | inactive |
| O=C(Cc1ccccc1[N+](=O)[O-])OCc1cccc([N+](=O)[O-])c1 | inactive |
| CCOc1cc(CNCCCN2CCOCC2)cc(Br)c1OCc1ccccc1Cl | inactive |
| O=C(NCCN1CCOCC1)c1cc2sccc2n1Cc1ccc(F)cc1 | inactive |
| Cn1c(-c2ccc(F)cc2)cnc1NCc1ccc(F)cc1F | inactive |
| Cc1[nH]c2ccc(C(=O)OC(C)C(=O)N(C)c3ccccc3)cc2c1C (stereo not drawn) | inactive |
| COc1cc(/C=C2\SC(=O)N(c3ccccc3Cl)C2=O)cc([N+](=O)[O-])c1O | inactive |
| Cc1ccc2nc(C)cc(Nc3ccc4c(c3)OCCO4)c2c1 | inactive |
| CC1CCN(CCCOc2ccc(OCc3ccccc3)cc2)CC1 | inactive |
| COCCn1c(SCC(=O)c2ccccc2)nc2ccccc2c1=O | inactive |
| O=C(c1ccco1)N1CCN(C/C=C/c2ccccc2)CC1 | inactive |
| Nc1cc(N2CCCCC2)c([N+](=O)[O-])cc1Cl | inactive |
| Cc1cc(Cl)c2oc(C(=O)N(C)Cc3nccn3C)c(C)c2c1 | inactive |
